# Shown are actives, neighbours in structure and some others; about 10% of the full set was active somewhere.
# GPT2 inh = blocks human glutamate pyruvate transaminase 2; Q8TD30; Recombinant GPT2, coupled pyruvate oxidase/HRP Amplex Red fluorescence; Potency, µM (titrated, usually from 57.7 µM), inactives show top-dose activity change, negative = inhibition, hits mostly inhibitors; 100,000 tested, 0.25% active; AID 1671188; note: nearly all actives have a fitted effect of over 60% in size
#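 Fluorescence read-out: pyruvate from GPT2 turnover coupled to pyruvate oxidase, HRP and Amplex Red (0.2mM ThPP, 0.2U/mL PO and HRP, 50uM Amplex final). Substrates 250uM a-KG, 2mM L-alanine; enzyme 10ng/uL; 30 min RT.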
# NPR1 antag = blocks ANP-stimulated signaling of human Npr1 receptor; P16066; 76,000 tested, 1.6% active; HEK293 hNpr1 GloSensor cGMP, ANP-stimulated luminescence; Potency, µM (doses to about 46.3 µM), without a hit: at the top dose activity change, negative = inhibition, actives largely listed as inhibitors; calls by dose curve; note: nearly all actives have a fitted effect of over 60% in size
#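 HEK293 cells stably expressing human Npr1 and cGMP GloSensor pGS-40F, loaded 2 h with 2% GloSensor reagent, given compound 30 min at room temperature. Luminescence read before and 20 min after 0.1 nM hNppA.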
# Luciferase inh = inhibitors of firefly (Photinus pyralis) luciferase | P08659 | purified P. pyralis luciferase, luminescence, biochemical | Potency, µM (titrated, usually from 115 µM), actives largely listed as inhibitors | 76,000 tested, 2.5% active | AID 1347043; note: nearly all actives have a fitted effect of over 65% in size
#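 Inhibitors were tested against purified firefly luciferase in a biochemical, low-substrate format (both substrates at 10uM) and luminescence measured with a CCD imager.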
# 3T3 cytotox = kills NIH 3T3 cells; NIH 3T3 viability, CellTiter-Glo ATP luminescence, 48-72 h; Potency, µM (doses to about 96.7 µM), for inactives: top-dose activity change, negative = cytotoxicity, most hits filed as inhibitors; 94,000 tested, 4.3% active; AID 1345082; note: nearly all actives have a fitted effect of over 55% in size
#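 Luminescent ATP readout (CellTiter-Glo, 10 min RT) after 48 or 72 hr compound exposure of NIH 3T3 cells seeded at 400 cells/well in 1536-well format; quantitative HTS.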
# HEK293 tox = cytotoxic compounds in HEK 293 cells | HEK 293 viability, ATP luminescence (CellTiter-Glo), 48-72 h | Potency, µM (doses to about 115 µM), inactives show at the highest dose activity change, negative = cytotoxicity, most hits filed as inhibitors | 94,000 tested, 6.6% active | AID 1345083; note: nearly all actives have a fitted effect of over 60% in size
#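 Pintool-delivered compounds were incubated with HEK 293 cells (250 cells/well) at 37 degree Celsius for 48 or 72 hr. ATP-dependent luminescence (CellTiter-Glo) then reported remaining viable cells.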
# Starred values were filed as active, the others as inactive; i = inactive; ? = inconclusive; . = no result given; [ ] = another dose, or the depositor's remark. Unless noted, calls come from the whole dose curve; as a rule, active = well fitted curve in the direction sought with a large enough effect; inconclusive = small, poorly fitted or top-dose-only effect, or another doubt; inactive = no such curve, though single readings can be large; an effect the other way counts as inactive or inconclusive. % is set by controls: 0 for no effect and ±100 for the full control effect; potency is the fitted concentration of half-maximal effect.
SMILES,GPT2 inh,NPR1 antag,Luciferase inh,3T3 cytotox,HEK293 tox
Cn1nc2n(c1=O)CCN(S(=O)(=O)c1ccccc1C(F)(F)F)CC2,i,-1%,i,-13%,-13%
COc1ccc(C[C@H](NC(=O)[C@@]2(O)C[C@@H](O)[C@H](O)[C@@H](NC(=O)CS(=O)(=O)c3ccccc3)C2)C(N)=O)cc1,?,0%,i,i,-25%
COc1ccc(-c2cc(-c3ccccc3O)cn3cncc23)cc1,-9%[88.5 µM],-23%[70.6 µM],i,?,100µM*
Cc1ccc(C(=O)Nc2cc(-c3ccccn3)nn2-c2ccccc2)cc1,-3%,.,.,-34%,?
Cc1ccsc1[C@@H]1CCN(Cc2ccc(C#CC(C)(C)O)cc2)C[C@H]1O,-21%,-11%,i,-33%,?
Cc1cnc(C2CC2)n1CCNC(=O)Cn1c(=O)oc2cc(Cl)ccc21,-8%,4%,i,-17%,?
Cc1cc(C)cc(Nc2nc(C)cc(=O)n2CC(=O)Nc2cccc(C#N)c2)c1,i,-12%,i,-9%,?
c1ccc(-c2cc3c(cn2)CN(Cc2ccc4[nH]ccc4c2)CCN3)cc1,2%[88.5 µM],-5%[70.6 µM],56µM*,25µM*,50µM*
O=C(c1ccco1)N1CCCC(CCc2cccc(F)c2)C1 (stereo not given),-9%,6%,i,?,79µM*
CCC(C(=O)NCCn1ccn2nc(-c3cccc(OC)c3)cc2c1=O)c1ccccc1 (stereo not given),-17%,?,14µM*,?,?
c1ccc(-c2noc(Nc3ccc4c(c3)OCCO4)n2)cc1,i,-29%,22µM*,?,40µM*
COc1cccc(CN2CCOC3CCN(Cc4ccccc4O)CC3C2=O)c1 (stereo not given),-8%[88.5 µM],-4%[70.6 µM],i,-12%[138 µM],?
O=C1NCN(Cc2ccc(Cl)cc2)C12CCN(Cc1ccc(F)cc1)CC2,-30%,-22%,i,14µM*,28µM*
Cc1cc(C)c(CNC(=O)c2nc(-c3cccc(C(F)(F)F)c3)cc3[nH]ccc23)c(=O)[nH]1,?,-16%,i,?,40µM*
OCc1ccc(-c2cc3c(ccn3Cc3cccnc3)c(C3=CCOCC3)n2)cc1,5%[88.5 µM],3%[70.6 µM],i,?,?
Cc1ccc(-c2cc(N3CCCN(C(=O)C(C)Oc4ccccc4)CC3)n[nH]2)cc1C (stereo not given),?,-19%,i,?,?
CCOc1ccc(NC(=O)N2CCCC(Cn3c(C4CC4)nc4cccnc43)C2)cc1 (stereo not given),i,-1%,i,-24%,?
CCc1cccc2c(C(CC(=O)NCCc3ccc(OC)c(OC)c3)c3cccc(OC)c3)c[nH]c12 (stereo not given),i,-15%,i,?,25µM*
Cc1cc(-c2ccc(F)c(C(N)=O)c2)cc(C(C)(C)C)c1,1%[11.5 µM],11%,i,?,45µM*
O=C(NCC1CCNC1)C1CCN(c2nc(-c3ccccc3)nc3c2CCC3)CC1 (stereo not given),?,1%,i,79µM*,?
Cc1cc(C)cc(-c2[nH]nc3ncc(-c4ccsc4)nc23)c1,-6%[88.5 µM],-13%[70.6 µM],i,25µM*,?
COc1cccc(-c2nc(-c3c(C)noc3C)cc3cc(C)oc23)c1,-6%[88.5 µM],3%[70.6 µM],i,?,?
CCOC(=O)C1c2c(OC)ccc3c2C(=CC(C)(C)CO3)CN1Cc1ccccc1 (stereo not given),.,.,.,?,45µM*
Cc1nc(C)c(C(=O)N2CCC[C@H](n3c(=O)n(Cc4ccccc4)c4cccnc43)C2)s1,i,-8%,i,-14%,40µM*

# From PubChem BioAssay
